Test [1] relates to PRMT1 (protein arginine N-methyltransferase 1). The test can be described thus: PRMT1 binders on small-molecule microarrays, primary screen, biochemical, small-molecule microarray, 635 nm fluorescence (AID 1088).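 Also: binding of Prmt1 protein to compounds spotted on small-molecule microarray slides.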 The conditions noted are these: small-molecule microarray binding, higher = more signal.
Test [2] in a line: yeast growth modulation, basal conditions, primary screen, YJM789 clinical isolate, OD600, 24 h (AID 1089).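 Also: growth of clinical yeast isolate S. cerevisiae YJM 789 seeded 1000 cells per well; test concentration not given here.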 The conditions noted are these: S. cerevisiae YJM789 growth, higher = more signal, called active from +8 up or from −8 down.
Test [3] in a line: fission yeast growth modulation, primary screen, strain 972, OD600, 24 h, no modulator (AID 1090).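 Also: basal condition with compound alone and no growth modifier present; test concentration not given here.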 The conditions noted are these: S. pombe 972 growth, higher = more signal, called active from +8 up or from −8 down.
Test [4] in a line: S. cerevisiae growth modulation with rapamycin, primary screen, strain BY4716, OD600, 96 h (AID 1091). Also: test concentration not given here. The conditions noted are these: higher = more signal, called active from +8 up or from −8 down.
In test [5] the target is Torsin-1A-interacting protein 2 (Homo sapiens) (UniProt Q8NFQ8). The test can be described thus: LULL1 binders on small-molecule microarray, primary screen, cell lysate, human LULL1 lysate, 635/667 nm fluorescence (AID 1092).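 Also: probe is lysate of COS7 cells overexpressing human LULL1; score merges per-feature 667 nm fluorescence with signal-to-noise.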 The note with it: hLULL1 lysate binding, 635 nm fluorescence, higher = more signal.
Sequence of Torsin-1A-interacting protein 2 (Homo sapiens) (Q8NFQ8 whole entry, looked up): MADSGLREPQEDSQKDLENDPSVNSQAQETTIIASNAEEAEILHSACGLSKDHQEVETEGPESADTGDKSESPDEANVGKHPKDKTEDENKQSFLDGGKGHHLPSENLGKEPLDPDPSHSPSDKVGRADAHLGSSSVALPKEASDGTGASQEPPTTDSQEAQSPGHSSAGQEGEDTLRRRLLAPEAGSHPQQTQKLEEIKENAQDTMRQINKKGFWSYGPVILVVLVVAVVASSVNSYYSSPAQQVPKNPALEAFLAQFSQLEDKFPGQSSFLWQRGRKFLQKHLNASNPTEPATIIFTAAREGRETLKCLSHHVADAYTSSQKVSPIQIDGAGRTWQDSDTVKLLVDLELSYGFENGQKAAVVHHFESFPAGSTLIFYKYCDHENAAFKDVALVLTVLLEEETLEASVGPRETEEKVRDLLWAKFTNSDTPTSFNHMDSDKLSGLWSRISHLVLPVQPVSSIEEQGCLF
Test [6] in a line: E. coli growth modulation, two-sided OD650, primary screen, E. coli filamentation project, strain DRC41, 24 h (AID 1093).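 Also: MC1000 strain lacking acrAB efflux and sulA so SOS filamentation is blocked; test concentration not given here.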 The note with it: OD650, 24 h, higher = more signal, called active from +8 up or from −8 down.
The nature of test [7]: small-molecule microarray binders of probe aLefty2, primary screen, biochemical, biotinylated probe, 635/667 nm fluorescence (AID 1094).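 Also: score merges spot fluorescence near 667 nm with spot signal-to-noise ratio.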 The note with it: higher = more signal.
The test system of test [8] is Noggin (protein binding on small-molecule microarray). Put plainly: Noggin binders on small-molecule microarray, primary screen, biochemical, 635/667 nm fluorescence (AID 1095).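 Also: score merges 667 nm feature fluorescence with signal to noise over triplicate slides.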 The conditions noted are these: 635 nm fluorescence, higher = more signal.
The target in test [9] is Neurogenic locus notch homolog protein 3 (Homo sapiens) (UniProt Q9UM47). Put plainly: NOTCH3 binders on small-molecule microarray, primary screen, biochemical, 635/667 nm fluorescence (AID 1096). The conditions noted are these: NOTCH3 binding, 635 nm fluorescence, higher = more signal.
Sequence of Neurogenic locus notch homolog protein 3 (Homo sapiens) (Q9UM47 whole entry, looked up): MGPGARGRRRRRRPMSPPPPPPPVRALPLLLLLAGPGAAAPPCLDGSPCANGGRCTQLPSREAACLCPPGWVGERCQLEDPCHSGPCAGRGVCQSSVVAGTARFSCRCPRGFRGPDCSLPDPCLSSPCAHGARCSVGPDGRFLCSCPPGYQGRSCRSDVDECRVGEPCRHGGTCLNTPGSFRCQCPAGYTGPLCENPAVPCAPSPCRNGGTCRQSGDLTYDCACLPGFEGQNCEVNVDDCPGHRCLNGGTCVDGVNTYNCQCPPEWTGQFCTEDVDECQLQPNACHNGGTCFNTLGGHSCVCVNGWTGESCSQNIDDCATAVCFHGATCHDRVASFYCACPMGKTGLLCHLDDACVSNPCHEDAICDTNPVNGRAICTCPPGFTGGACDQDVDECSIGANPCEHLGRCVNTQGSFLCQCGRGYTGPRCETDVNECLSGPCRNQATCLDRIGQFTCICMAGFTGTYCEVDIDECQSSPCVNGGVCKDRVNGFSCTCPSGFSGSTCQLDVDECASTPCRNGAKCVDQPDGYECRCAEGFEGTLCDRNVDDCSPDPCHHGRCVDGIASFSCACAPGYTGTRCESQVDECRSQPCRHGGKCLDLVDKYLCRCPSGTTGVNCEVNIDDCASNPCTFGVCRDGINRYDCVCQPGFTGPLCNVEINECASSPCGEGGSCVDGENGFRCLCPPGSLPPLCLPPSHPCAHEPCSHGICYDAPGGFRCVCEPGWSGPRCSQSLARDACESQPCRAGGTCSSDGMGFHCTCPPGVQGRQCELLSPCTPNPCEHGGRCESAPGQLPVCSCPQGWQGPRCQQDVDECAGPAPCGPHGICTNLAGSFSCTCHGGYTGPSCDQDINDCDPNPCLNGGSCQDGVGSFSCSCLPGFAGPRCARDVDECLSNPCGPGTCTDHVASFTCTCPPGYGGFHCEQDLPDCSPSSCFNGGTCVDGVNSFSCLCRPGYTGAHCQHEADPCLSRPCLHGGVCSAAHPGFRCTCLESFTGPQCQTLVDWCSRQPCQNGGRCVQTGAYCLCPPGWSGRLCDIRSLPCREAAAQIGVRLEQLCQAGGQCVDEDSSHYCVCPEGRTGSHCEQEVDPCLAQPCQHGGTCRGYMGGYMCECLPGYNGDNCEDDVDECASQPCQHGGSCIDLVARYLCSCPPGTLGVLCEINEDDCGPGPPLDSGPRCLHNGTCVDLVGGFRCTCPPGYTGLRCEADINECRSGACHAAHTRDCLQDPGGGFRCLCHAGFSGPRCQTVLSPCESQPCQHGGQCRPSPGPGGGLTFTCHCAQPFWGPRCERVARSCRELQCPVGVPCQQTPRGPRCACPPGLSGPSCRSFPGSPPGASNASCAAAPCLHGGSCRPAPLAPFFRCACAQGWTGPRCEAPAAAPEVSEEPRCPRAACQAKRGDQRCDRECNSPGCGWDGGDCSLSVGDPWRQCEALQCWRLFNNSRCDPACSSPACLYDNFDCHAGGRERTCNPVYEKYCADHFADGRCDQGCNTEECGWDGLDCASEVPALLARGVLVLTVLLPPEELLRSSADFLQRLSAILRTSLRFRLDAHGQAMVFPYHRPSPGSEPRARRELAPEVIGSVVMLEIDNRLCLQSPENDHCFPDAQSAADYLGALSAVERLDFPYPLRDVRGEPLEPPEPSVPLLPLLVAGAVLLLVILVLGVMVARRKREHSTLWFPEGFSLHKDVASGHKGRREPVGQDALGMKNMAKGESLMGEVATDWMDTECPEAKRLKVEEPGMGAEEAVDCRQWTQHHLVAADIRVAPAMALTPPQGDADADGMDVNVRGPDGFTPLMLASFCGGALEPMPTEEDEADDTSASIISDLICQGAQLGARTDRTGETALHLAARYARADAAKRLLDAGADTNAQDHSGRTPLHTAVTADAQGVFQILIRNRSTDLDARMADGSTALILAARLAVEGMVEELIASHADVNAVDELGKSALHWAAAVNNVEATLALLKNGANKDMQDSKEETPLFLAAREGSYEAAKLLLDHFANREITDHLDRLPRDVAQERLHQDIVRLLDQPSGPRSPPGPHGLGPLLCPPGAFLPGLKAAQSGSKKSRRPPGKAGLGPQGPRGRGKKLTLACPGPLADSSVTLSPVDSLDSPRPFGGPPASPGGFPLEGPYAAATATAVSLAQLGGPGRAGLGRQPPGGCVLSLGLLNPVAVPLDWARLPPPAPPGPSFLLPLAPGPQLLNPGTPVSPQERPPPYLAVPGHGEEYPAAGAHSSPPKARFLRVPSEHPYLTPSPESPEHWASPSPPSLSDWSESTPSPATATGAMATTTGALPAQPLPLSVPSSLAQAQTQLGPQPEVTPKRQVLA
Test [10] in a line: small-molecule microarray binders of probe aEGFR, primary screen, biochemical, biotinylated probe, 635/667 nm fluorescence (AID 1097).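 Also: probe is a biotinylated anti-EGFR antibody binding compounds printed on slides; score combines fluorescence near 667 nm and signal to noise of each spot.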 The conditions noted are these: higher = more signal.
Test [11] deals with Plasmodium falciparum Sir2 (PF13_0152, Sir2A). The test can be described thus: pfSir2 binders on small-molecule microarrays, primary screen, biochemical, small-molecule microarray, 635 nm fluorescence (AID 1098).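 Also: score merges spot fluorescence intensity with its signal-to-noise ratio.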 The conditions noted are these: small-molecule microarray binding, fluorescence 635 nm; higher = more signal.
A short description of test [12]: small-molecule microarray binders of probe aDKK1, primary screen, biochemical, biotinylated probe, 635/667 nm fluorescence (AID 1099).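 Also: score merges 667nm spot fluorescence with signal to noise across triplicate slides; reference of the scale not given here.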 The conditions noted are these: higher = more signal.
Test [13] in a line: small-molecule microarray binders of probe aCHRDL2, primary screen, biochemical, biotinylated probe, 635/667 nm fluorescence (AID 1100). The conditions noted are these: higher = more signal.
Test [14] is described as follows: splicing luciferase reporter signal modulators, primary screen, spliceosome inhibition project, cell-based, HEK293, splice +/- reporter (AID 1101).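 Also: HEK293 cells carrying a splicing-competent luciferase reporter gene; test concentration not given here.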 The conditions noted are these: luminescence, 24 h, higher = more signal, called active from +8 up or from −8 down. A general note: In a reporter assay the amount or activity of a reporter protein is the signal.
Test [15] has as its target Fibroblast growth factor 10 (Homo sapiens) (UniProt O15520). The test can be described thus: FGF10 binders on small-molecule microarrays, primary screen, biochemical, small-molecule microarray, 635 nm fluorescence (AID 1102). The conditions noted are these: FGF10 binding, fluorescence 635 nm, higher = more signal.
Test [16] has as its system glycogen synthase kinase-3 (GSK3A per assay name; protocol says GSK3B). The test can be described thus: GSK3 binders on small-molecule microarrays, primary screen, biochemical, small-molecule microarray, 635 nm fluorescence, GSK3A (AID 1103). Also: the record names both GSK3A and GSK3B. The conditions noted are these: small-molecule microarray binding, fluorescence 635 nm; higher = more signal.
Test [17] has as its target Epidermal growth factor receptor (Homo sapiens) (UniProt P00533). The test can be described thus: EGFR binders on small-molecule microarrays, primary screen, biochemical, small-molecule microarray, 635 nm fluorescence (AID 1104).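 Also: score merges 667 nm emission intensity with spot signal to noise over triplicate slides.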 The conditions noted are these: EGFR binding, higher = more signal.
The target in test [18] is Follistatin-related protein 3 (Homo sapiens) (UniProt O95633). The test can be described thus: FSTL3 binders on small-molecule microarrays, primary screen, biochemical, small-molecule microarray, 635 nm fluorescence (AID 1105).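 Also: score merges emission near 667 nm and signal to noise per printed spot across three slides.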 The conditions noted are these: FSTL3 binding, higher = more signal.
Sequence of Follistatin-related protein 3 (Homo sapiens) (O95633 whole entry, looked up): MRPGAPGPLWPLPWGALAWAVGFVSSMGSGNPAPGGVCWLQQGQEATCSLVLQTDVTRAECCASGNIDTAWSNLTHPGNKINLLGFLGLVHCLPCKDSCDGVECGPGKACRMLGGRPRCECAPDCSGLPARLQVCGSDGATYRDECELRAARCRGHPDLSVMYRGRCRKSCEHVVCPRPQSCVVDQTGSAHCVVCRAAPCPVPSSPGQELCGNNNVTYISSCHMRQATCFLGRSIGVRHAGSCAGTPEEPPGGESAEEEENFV
Test [19] deals with Dickkopf-related protein 1 (Homo sapiens) (UniProt O94907). The test can be described thus: DKK1 binders on small-molecule microarrays, primary screen, biochemical, small-molecule microarray, 635 nm fluorescence scan (AID 1106).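 Also: score merges emission near 667 nm with signal to noise over three replicate slides.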 The conditions noted are these: DKK1 binding, higher = more signal.
Sequence of Dickkopf-related protein 1 (Homo sapiens) (O94907 whole entry, looked up): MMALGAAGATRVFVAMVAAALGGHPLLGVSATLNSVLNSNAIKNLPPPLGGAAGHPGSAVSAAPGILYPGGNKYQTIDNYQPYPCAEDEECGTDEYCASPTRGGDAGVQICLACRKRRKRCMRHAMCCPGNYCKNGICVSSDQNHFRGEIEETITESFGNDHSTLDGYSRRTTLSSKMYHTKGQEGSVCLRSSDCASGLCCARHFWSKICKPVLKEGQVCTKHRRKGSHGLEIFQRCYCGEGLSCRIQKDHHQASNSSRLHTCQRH
Test [20] relates to Inhibin beta A chain (activin A). Put plainly: INHBA (activin A) binders on microarrays, primary screen, biochemical, small-molecule microarray, 635 nm fluorescence scan (AID 1107).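 Also: mouse activin A protein probed at 4.33 µg/mL on printed slides; score merges bound-protein fluorescence near 667 nm with spot signal-to-noise.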 The conditions noted are these: small-molecule microarray binding, higher = more signal.

Each structure is given as a SMILES string. The source made the active and inactive calls.

Consider 5 compounds from PubChem BioAssay.

Sequence of Epidermal growth factor receptor (Homo sapiens) (P00533 whole entry, looked up): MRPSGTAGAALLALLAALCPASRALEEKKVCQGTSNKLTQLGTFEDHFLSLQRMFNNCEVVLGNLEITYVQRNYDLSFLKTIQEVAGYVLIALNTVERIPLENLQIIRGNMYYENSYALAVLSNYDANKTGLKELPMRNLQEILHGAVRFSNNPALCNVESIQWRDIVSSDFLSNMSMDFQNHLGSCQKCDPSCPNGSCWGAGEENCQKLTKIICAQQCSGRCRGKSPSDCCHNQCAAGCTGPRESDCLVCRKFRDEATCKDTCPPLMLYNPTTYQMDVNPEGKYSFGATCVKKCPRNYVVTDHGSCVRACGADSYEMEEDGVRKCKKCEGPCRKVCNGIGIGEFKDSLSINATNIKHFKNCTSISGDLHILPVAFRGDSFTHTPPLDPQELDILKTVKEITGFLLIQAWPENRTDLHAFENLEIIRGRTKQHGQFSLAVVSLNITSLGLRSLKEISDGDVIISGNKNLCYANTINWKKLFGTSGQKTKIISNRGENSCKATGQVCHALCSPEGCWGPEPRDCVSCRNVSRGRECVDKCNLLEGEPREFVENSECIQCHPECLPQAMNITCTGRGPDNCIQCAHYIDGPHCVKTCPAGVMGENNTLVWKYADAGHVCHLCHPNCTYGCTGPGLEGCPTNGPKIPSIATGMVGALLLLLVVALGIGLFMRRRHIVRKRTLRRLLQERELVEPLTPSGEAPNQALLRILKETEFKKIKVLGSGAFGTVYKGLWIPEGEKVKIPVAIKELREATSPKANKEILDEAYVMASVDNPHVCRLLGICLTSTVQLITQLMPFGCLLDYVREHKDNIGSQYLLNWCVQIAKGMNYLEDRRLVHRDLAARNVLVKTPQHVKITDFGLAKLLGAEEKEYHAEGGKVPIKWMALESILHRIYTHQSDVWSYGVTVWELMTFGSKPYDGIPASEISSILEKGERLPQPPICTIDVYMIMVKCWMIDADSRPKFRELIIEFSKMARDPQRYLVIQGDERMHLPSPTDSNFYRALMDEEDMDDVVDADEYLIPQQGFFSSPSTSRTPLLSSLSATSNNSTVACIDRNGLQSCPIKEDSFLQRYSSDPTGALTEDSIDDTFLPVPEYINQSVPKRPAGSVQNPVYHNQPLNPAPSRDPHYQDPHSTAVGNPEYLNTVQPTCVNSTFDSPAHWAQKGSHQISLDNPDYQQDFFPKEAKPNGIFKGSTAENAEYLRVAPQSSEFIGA
Sequence of Fibroblast growth factor 10 (Homo sapiens) (O15520 whole entry, looked up): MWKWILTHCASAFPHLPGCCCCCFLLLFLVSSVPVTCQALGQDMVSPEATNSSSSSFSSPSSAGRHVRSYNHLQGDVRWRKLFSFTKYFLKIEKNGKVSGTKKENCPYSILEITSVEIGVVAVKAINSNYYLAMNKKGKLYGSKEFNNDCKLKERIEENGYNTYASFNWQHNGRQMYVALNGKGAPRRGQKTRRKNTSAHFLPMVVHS

As to `COc1ccc(NN2C(C(O)c3ccco3)C=CC3C(=O)N(C4CCCCC4)C(=O)C32)cc1` (stereo not given), the composite z-score in test [1] was 1.56; in test [5] it was 3.06; in test [7], 0.0405; in test [8], 0.89; in [9], 1.03; in test [10], 0.191. The composite z-score was determined as 1.39 in test [11]; 0.456 in test [12]; 0.689 in test [13]; 1.35 in [15]; 1.32 in test [16]; 0.423 in [17]. The values for the composite z-score in test [18], in test [19] and in [20] were 1.49, 0.0006 and 0.725, respectively. Besides, the z-score was 0.0039 (inactive) in test [2]; -0.134 (inactive) in test [3]; 0.705 (inactive) in [4]; -0.465 (inactive) in [6]; 0.157 (inactive) in [14].

On to `C=CCOC(=O)[C@@H]1[C@H]2C(=O)O[C@H](c3ccccc3)[C@H](c3ccccc3)N2[C@H](c2ccc(OCCOC(=O)[C@H]3C[C@H]4C(=O)N[C@@H](CC(C)C)C(=O)N4[C@H]3c3ccc(O)cc3)cc2)[C@@]12C(=O)Nc1ccc(I)cc12`, for which the composite z-score in test [1] was 1.54; in [5] it was 2.75; in [7], -0.0229; in [8] it was 1.81; in [9], 1.06; in test [10] it was 0.0582. Besides, the composite z-score is 1.25 in [11]; 0.198 in test [12]; -0.093 in test [13]; 1.4 in test [15]; 1.32 in test [16]; 1.08 in test [17]. Moreover, the composite z-score in [18] turned out to be 1.51; in [19] it was 0.931; in [20] it was 0.463. For the same compound, the z-score in test [2] was 0.157 (inactive); in [3], 1.11 (inactive); in test [4], 2.65 (inactive); in test [6], 0.574 (inactive); in [14] it was 0.242 (inactive).

In the case of `[N-]=[N+]=NCc1ccccc1C[C@]1(C(=O)NCC(O)CO)N=C(c2ccc(OCCCO)cc2)O[C@H]1c1ccccc1CN=[N+]=[N-]` (stereo not given in full), the composite z-score in [1] is 1.56; in test [5], 3.6; in test [7] it was 0.054; in test [8], -0.0965; in test [9], 0.624; in test [10], 0.306. Further, the composite z-score in [11] is 0.425; in [12], 0.384; in [13], 0.953; in test [15], 1.08; in test [16], 1.15; in test [17] it was -0.154. Moreover, the composite z-score in [18] is -0.392; in [19] it was -0.749; in test [20] it was 0.387. Besides, the z-score in [2] was -0.331 (inactive); in [3], 0.735 (inactive); in test [4], 1.48 (inactive); in test [6], -0.172 (inactive); in test [14], -0.47 (inactive).

As for `O=C1C2C=CC(C(O)c3cc(C(F)(F)F)cc(C(F)(F)F)c3)N(Nc3ccc([N+](=O)[O-])cc3)C2C(=O)N1c1ccccc1` (stereo not given), the composite z-score was 1.54 in test [1]; 3.47 in test [5]; -0.0229 in test [7]; 0.411 in test [8]; 1.02 in test [9]; 0.0149 in [10]. Also, the composite z-score in test [11] was 0.905; in test [12], 0.359; in test [13] it was 0.499; in [15], 0.902; in test [16] it was 1.34; in [17], 0.437. Moreover, the values for the composite z-score in test [18], in test [19] and in [20] were 1.39, -0.246 and -0.0083, respectively. In addition, the z-score is 0.527 (inactive) in [2]; 1.15 (inactive) in [3]; 33.4 (active) in test [4]; -1.57 (inactive) in test [6]; 0.765 (inactive) in test [14].

`O=C(CS)NCCCCCCNC(=O)[C@@H]1C[C@@H]2C(=O)N3CCC[C@H]3C(=O)N2[C@@H]1c1cccc(OCCO)c1`: the composite z-score was 1.35 in [1]; 2.35 in test [5]; 0.177 in [7]; 0.488 in test [8]; 1 in test [9]; 0.0195 in [10]. Also, the composite z-score in test [11] was determined as 1.62; in test [12] it was 0.0302; in [13] it was 0.396; in [15], 0.964; in [16], 0.896; in [17], 0.559. The values for the composite z-score in test [18], in [19] and in test [20] were 0.704, 0.426 and 0.653, respectively. For the same compound, the z-score is -1.69 (inactive) in test [2]; 0.335 (inactive) in test [3]; -0.365 (inactive) in [4]; 1.2 (inactive) in test [6]; -1.77 (inactive) in [14].
